From PubChem BioAssay
NPC1 promoter act – qHTS Assay for NPC1 Promoter Activators; 320,000 compounds, 2.4% hits; Huh7 NPC1 promoter luciferase reporter, 24 h; Potency, µM (titrated, usually from 9.22 µM), without a hit: at the highest dose activation, usual class: activators; further: % of control where 0% means no effect; nearly all actives have a fitted effect of over 60% in size
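Cells: Huh7 expressing luciferase under the NPC1 promoter, 1500/well. Seeded 2 h, compound added, incubated 24 h at 37 °C. Luciferase reagent, 10 min ambient, then luminescence.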
Rab9 prom act – qHTS Assay for Rab9 Promoter Activators | Huh7 Rab9 promoter-luciferase reporter, luminescence, 24 h | Potency, µM (top dose mostly 9.22 µM), without a hit: top-dose activation, negative = inhibition, hits mostly activators | 320,000 compounds, 2.8% hits | AID 485297, 2010; further: % of control where 0% means no effect; nearly all actives have a fitted effect of over 60% in size
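Cells were plated at 1500 per well in reduced-serum medium with 10% FBS and left 2 h. Compound in DMSO was then added for 24 h at 37 °C. Reporter signal was read by luminescence after 10 min with luciferase detection reagent.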
KinaseGlo FLuc – Counterscreen for Luciferase (Kinase-Glo TM) Inhibition; Luciferin 4-monooxygenase (Photuris pensylvanica), Q27757; Kinase-Glo luciferase, ATP luminescence, 8 min; Potency, µM (highest dose often 38.3 µM), inactives show at the top dose activity change, negative = inhibition, usual class: inhibitors; 200,000 compounds, 0.28% hits; AID 1379, 2008; further: on the % scale 0 is the no-effect control and ±100 the full control effect; nearly all actives have a fitted effect of over 60% in size
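Luminescence was the read-out, taken after 8-minute incubation at ambient temperature. Luciferase turned over luciferin with 10 uM ATP in imidazole pH 7.2 buffer containing KCl, MgCl2, Tween 20 and BSA.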
SMN2 splice up – qHTS Assay for Enhancers of SMN2 Splice Variant Expression; HEK293 SMN2-luciferase splicing reporter, luminescence, 30-36 h; Potency, µM (highest dose often 46.1 µM), for inactives: at the top dose activity change, positive = activation, actives largely listed as activators; 210,000 compounds, 2.8% hits; AID 1458, 2008; further: % of control where 0% means no effect; nearly all actives have a fitted effect of over 55% in size
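qHTS luciferase splicing reporter: luminescence rises when SMN2 exon 7 is included in transfected HEK293 cells. Compound exposure lasted 30-36 h at 37C, with 4.5 mM final sodium butyrate as control, followed by a ONE-Glo read.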
FLuc modulator – qHTS profiling assay for firefly luciferase inhibitor/activator using purifed enzyme and Km concentrations of substrates (counterscreen for miR-21 project); Luciferin 4-monooxygenase (Photinus pyralis), P08659; purified FLuc, Km substrates, luminescence inhibition; Potency, µM (doses to about 57.5 µM), without a hit: at the highest dose activity change, negative = inhibition, actives largely listed as inhibitors; 360,000 compounds, 6.9% hits; AID 588342, 2011;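 further: plate controls were vehicle for no effect and reference inhibitor for full effect; nearly all actives have a fitted effect of over 55% in size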
Target sequence (P08659 whole entry, looked up): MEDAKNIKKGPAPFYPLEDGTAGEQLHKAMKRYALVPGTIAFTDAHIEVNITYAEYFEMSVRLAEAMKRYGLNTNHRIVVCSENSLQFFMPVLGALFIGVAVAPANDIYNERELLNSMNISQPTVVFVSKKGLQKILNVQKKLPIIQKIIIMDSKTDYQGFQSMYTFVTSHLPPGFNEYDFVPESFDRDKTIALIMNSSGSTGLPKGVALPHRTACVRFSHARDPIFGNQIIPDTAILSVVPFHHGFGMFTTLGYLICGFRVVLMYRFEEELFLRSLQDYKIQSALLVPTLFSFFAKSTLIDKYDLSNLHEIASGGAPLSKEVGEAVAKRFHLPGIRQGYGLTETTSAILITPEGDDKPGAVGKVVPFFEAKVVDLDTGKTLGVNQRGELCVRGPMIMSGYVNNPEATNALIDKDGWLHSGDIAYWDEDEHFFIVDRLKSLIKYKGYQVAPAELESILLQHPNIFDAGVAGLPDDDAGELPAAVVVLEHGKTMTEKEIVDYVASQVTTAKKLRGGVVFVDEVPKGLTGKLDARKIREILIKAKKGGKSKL
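Purified P. pyralis luciferase, 10 nM final, with Km-level 10 uM D-luciferin and 10 uM ATP in 50 mM Tris acetate pH 7.5, 10 mM Mg acetate, 0.01% Tween-20, 0.05% BSA; 6-point qHTS titration about 60 µM downward; luminescence read.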
ELG1 genotox – qHTS screen for small molecules that induce genotoxicity in human embryonic kidney (HEK293T) cells expressing luciferase-tagged ELG1; HEK293T ELG1-luciferase reporter, luminescence, 16 h; Potency, µM (doses to about 46 µM), inactives show top-dose activity change, positive = activation, hits mostly activators; 330,000 compounds, 1.3% hits; AID 504466, 2011; further: % of control where 0% means no effect; nearly all actives have a fitted effect of over 60% in size
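Genotoxic stress is detected as increased luminescence from luciferase-tagged ELG1 in HEK293T cells, measured with ONE-Glo after a 16 hr treatment at 37 °C.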
Numbers without * were called inactive; u = inconclusive; x = no result shown; [ ] = remark or other dose. In the library only some 7.5% were active in any assay of this set; here they are far more common. The call rests on the fitted dose curve; in most records, active means well fitted curve in the direction sought with a large enough effect; inconclusive means small, poorly fitted or top-dose-only effect, or another doubt; inactive means no such curve, though single readings can be large; an effect the other way counts as inactive or inconclusive. Potency means the concentration at half of the fitted maximal effect.

SMILES | NPC1 promoter act | Rab9 prom act | KinaseGlo FLuc | SMN2 splice up | FLuc modulator | ELG1 genotox
COc1cccc(NC(=O)Nc2nccc(C)n2)c1 | 1.26µM* | 0.562µM* | x | x | 1.2µM* | u
CC(C)OC(=O)c1ccc(NC(=O)c2ccccc2)cc1 | 3.98µM* | u | -4.7% | 12.6µM* | 15.1µM* | 16.8%
CC(NC(=O)c1cccc(NC(=O)c2nsc3ccccc23)c1)c1ccccc1 (stereo unspecified) | x | x | x | x | 3.79µM* | x
O=[N+]([O-])c1ccc(F)cc1OCc1nc(-c2cccs2)no1 | 23.2% | u | -1.3% | 15.8µM* | 9.53µM* | u
CC(=O)N1CCN(C2=NC(=O)/C(=C/c3ccc(OS(=O)(=O)c4ccccc4)cc3)S2)CC1 | -3.0% | -0.7% | x | x | 1.0% | -9.6%
CC(=O)NCCc1nc2cc(NC(=O)c3cccs3)ccc2n1C | u | 4.47µM* | -5.7% | x | u | -12.8%
COC(=O)c1cccnc1-n1c(=O)c2cccnc2n(CC(=O)Nc2cccc(C)c2)c1=O | x | x | x | 6.5% | -0.7% | x
COc1ccc(S(=O)(=O)N2CCCOC2CNC(=O)C(=O)NCc2cccnc2)cc1 (stereo unspecified) | -11.3% | -7.9% | x | x | 1.2% | -0.5%
O=C(NCCc1ccccn1)c1nc(Cn2ccc([N+](=O)[O-])n2)no1 | -1.9% | 2.7% | x | x | 0.3% | 0.3%
O=C(/C=C/c1ccc(F)cc1)N1CCCc2ccccc21 | 20.5% | u | 0.7% | -10.4% | u | 12.7%
COc1ccccc1CNC(=O)COC(=O)c1cccc(-n2cnnn2)c1 | -1.7% | 5.9% | x | x | -2.1% | -1.3%
CCOC(=O)Nc1ccc(C(=O)Oc2ccccc2)c(O)c1 | 18.9% | u | -9.4% | 8.0% | 15.1µM* | 16.2%
Cc1ccc(-c2cc(=O)c3cc(Cl)ccc3[nH]2)cc1 | u | 3.98µM* | -0.1%[39.9 µM] | x | 0.536µM* | u
COc1ccc2oc(-c3cccc(NC(=O)c4ccc(C#N)cc4F)c3)nc2c1 | x | x | x | -5.9% | -3.1% | x
O=C(O)c1cncc(C#Cc2ccccc2)c1 | 1.5% | 14.7% | x | x | u | -1.9%
CCCC(=O)Nc1ccc(-c2csc(-c3cccnc3)n2)cc1 | 13.2% | u | x | x | u | -3.6%
Cc1ccc(/C=C2\SC(=S)N(CCCC(=O)N3CCOCC3)C2=O)cc1 | -1.0% | -18.2% | x | x | 21.3µM* | -12.0%
COc1ccc(-c2nnn3c2nc(NCCc2ccc(OC)c(OC)c2)c2ccccc23)cc1 | x | x | x | 19.4% | 6.8% | x
O=S(=O)(Nc1cccnc1)c1ccc(Cl)cc1 | -2.4% | -3.9% | -3.2% | -13.6% | -1.2% | -0.1%
CCS(=O)(=O)N1CCC(C(=O)Nc2ccccc2OC)CC1 | -2.5% | -1.5% | x | x | 1.0% | 4.2%
CCOC(=O)c1ccc2nc(NC(=O)c3cccs3)sc2c1 | 0.708µM* | 0.501µM* | -25.1% | 3.98µM* | 1.2µM* | u
COC(=O)c1ccc(CSc2nc3sc(C(=O)O)c(C)c3c(=O)[nH]2)cc1 | -0.1% | -0.1% | -0.3% | -7.9% | u | 1.5%
C[C@@H]1O[C@@H](O[C@@H]2C(=O)c3c(O)cc(O)cc3O[C@H]2c2ccc(O)c(O)c2)[C@H](O)[C@H](O)[C@H]1O | -2.6% | 1.5% | x | x | 0.3% | 4.7%
C/C(=N/OCc1ccc(Br)cc1)c1ccccn1 | 3.98µM* | 2.51µM* | -9.0% | 14.1µM* | 3.01µM* | 4.61µM*
CCOC(=O)c1cccc(NC(=O)c2ccc3c(Cl)c4c(nc3c2)CCC4)c1 | x | x | x | 7.9% | 0.301µM* | x
SMILES | NPC1 promoter act | Rab9 prom act | KinaseGlo FLuc | SMN2 splice up | FLuc modulator | ELG1 genotox
Cc1ccc(-n2nc(-c3ccccc3)cc2Nc2ccccc2N)cc1 | 1.3% | -0.8% | -3.2% | -2.7% | u | -2.9%
COc1cccc(-c2nnc(NC(C)=O)o2)c1 | -0.8% | 5.3% | x | x | -18.6% | 3.5%
O=C1NC(Cc2ccccc2)c2nc3ccccc3c(=O)n2-c2cc(Cl)ccc21 (stereo unspecified) | -1.9% | 0.3% | x | x | 5.9% | 2.0%
Cc1cnn(C(=S)NCCc2ccccc2)c1 | u | u | -3.1% | u | 19µM* | 14.6µM*
Cn1cc(S(=O)(=O)N2CCCC2)cc1C(=O)NCCc1ccccc1 | -0.4% | 16.9% | x | x | -10.0% | -3.4%
O=C(O)c1cc(-c2cccnc2)nc2ccccc12 | -2.4% | -0.7% | x | x | -1.2% | 2.3%
Cc1ccccc1-c1nc(SCC(=O)NCc2ccco2)c2c(=O)n(C)c(=O)n(C)c2n1 | x | x | x | x | -1.9% | x
CC(C)c1nn2c(=O)cc(COC(=O)c3ccccc3NC(=O)C3CCCCC3)nc2s1 | x | x | x | x | -8.3% | x
CCOC(=O)Cc1csc(N/N=C/c2ccc(C(F)(F)F)cc2)n1 | -4.9% | 1.9% | 4.8% | -21.7% | 0.6% | 3.0%
O=C(O)c1cccc(N/N=C/c2cccc3ccccc23)c1 | 0.1µM* | u | x | x | 0.0757µM* | u
c1ccc2[nH]c(NN=C3CCCCCC3)nc2c1 | 9.9% | 3.55µM* | u | 11.2µM* | 3.38µM* | u
O=C1Nc2ccccc2N(O)N1c1cc(-c2ccccc2Cl)no1 | u | 17.8% | 0.0% | 3.4% | 6.01µM* | -1.4%
CN(CC(=O)NCCc1ccccc1)Cc1ccco1 | u | 26.4% | x | x | u | 20.6µM*
O=[N+]([O-])c1cnc2nc(-c3ccncc3)nn2c1O | 0.2% | 1.3% | 11.2µM* | -6.1% | 21.3µM* | -0.8%
CC(=O)NCCc1nc2cc(NC(=O)c3ccc(Cl)cc3)ccc2n1C | 0.708µM* | 1.12µM* | x | x | 8.49µM* | 5.8µM*
Cc1ccc(-c2cc(=O)c3ccccc3[nH]2)cc1 | 19.5% | u | -0.4%[39.9 µM] | 12.2% | 19µM* | 10.2%
Cc1nc(NC(=O)c2oc3ccccc3c2C)sc1C(=O)N(C)C | u | 2.82µM* | -11.1% | 10µM* | 10.7µM* | u
CCOC(=O)c1sc2nc3c(SCCC#N)cc(C(=O)c4cc(F)ccc4O)cn3c(=O)c2c1C | -0.1% | -7.6% | 2.5% | -39.7% | -1.2% | -5.1%
CCC(=O)NCCc1nc2cc(NC(=O)c3ccc(Cl)cc3)ccc2n1C | 1.78µM* | 0.631µM* | x | x | 10.7µM* | u
Clc1ccc(-c2cn3cc(Cc4ccccc4)sc3n2)cc1 | x | x | x | 5.62µM* | 0.239µM* | x
